Assay [1] is described as follows: inhibitors of TNFa-induced NFkB p65 translocation, primary screen, imaging, HUVEC, MLSMR starter and 10KST1 sets (AID 438;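 active = inhibition above 20% together with a positive visual image hit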;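 also: compound added about 3h40 before a 20 min TNFalpha stimulation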;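 as to inhibition: signal is the nuclear over cytoplasmic p65 intensity ratio per well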). The following applies: HUVEC TNFa-induced p65 nuclear translocation; cell count: measured here: nuclei count (cytotoxicity indicator), at 2.08 µM; inhibition: at 2 µM, stronger effect = higher value, 0% TNFa-plus-vehicle, 100% no-TNFa wells.
The nature of assay [2]: reduction of polyQ htt aggregates in cells – imaging, exon1htt(103Q)mCFP cells, high-content imaging, primary screen (AID 483;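 active = visual image review flags a hit and inhibition of aggregation exceeds 20%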;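 also: compound exposure lasted 3 days before fixation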;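 as to nuclei count: percent of the per-plate median nuclei count of sample wells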). The following applies: exon1htt(103Q)mCFP cell line, aggregate imaging, at 2 µM; inhibition of aggregation: stronger effect = higher value; nuclei count: measured here: cell count, toxicity.
Assay [3] is described as follows: endothelial E-selectin expression blockers – imaging, HUVEC, immunofluorescence, MLSMR starter and 10KST1 sets, primary screen (AID 487;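 active = visually confirmed hit in the image check and inhibition above 20%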;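 as to inhibition: signal is fraction of cell area covered by stained E-selectin grains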;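 as to nuclei count: 100% = median nuclei count of all wells on the same plate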). The following applies: HUVEC TNFalpha-induced E-selectin immunofluorescence imaging, at 2 µM; inhibition: stronger effect = higher value; nuclei count: measured here: cell number, toxicity.
A short description of assay [4]: Primary imaging screen for DUSP6 inhibitors that restore phospho-Erk in transfected HeLa cells, chemical complementation (AID 609;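 active = compounds giving at least 50% inhibition in the cell-based MKP-3 phosphatase rescue imaging test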;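 as to inhibition: phospho-Erk level distribution per well compared with pooled transfected vehicle control wells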). The following applies: HeLa MKP-3 transfected, phospho-Erk imaging KS statistic, at 10 µM, cells stimulated with TPA for 15 min.
The target in assay [5] is Dual specificity protein phosphatase 6 (Homo sapiens) (UniProt Q16828). The assay is described as above. The following applies: HeLa MKP-3 transfected, phospho-Erk imaging KS statistic; at 10 µM; stronger effect = higher value; cells stimulated with TPA for 15 min.
The target of assay [6] is Voltage-gated potassium channel subunit beta-2 (Rattus norvegicus) (UniProt P62483). The assay is described as follows: inhibitors of rat Kvbeta2 reductase activity – biochemical, NADPH fluorescence, primary screen (AID 622;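 active = fluorescence slope higher than the sample average by over 3 SD, cut at about -0.22 in these data, passing the limit was not always enough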;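 also: slope of raw intensity against log time taken from 70 to 1610 s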). The following applies: recombinant KvBeta, 4-cyanobenzaldehyde reduction, at 10 µM, stronger effect = higher value.
The target is the same in assay [7]. The assay is described as follows: enhancers of rat Kvbeta2 NADPH turnover – biochemical, NADPH fluorescence, primary screen (AID 623;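 active = NADPH fluorescence slope more negative than the mean of all samples by about 3 SD, 99.7% confidence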;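 also: fluorescence intensity change per second fitted from 20 to 320 s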). The following applies: Recombinant KvBeta, NADPH fluorescence decrease slope, 10 min; at 10 µM; stronger effect = lower value.
The target of assay [8] is Alpha-2C adrenergic receptor (Homo sapiens) (UniProt P18825). Nature of the assay: compounds altering alpha2C-coupled GIRK flux – cell-based, HEK293 alpha2C/GIRK1/2, thallium flux, primary screen (AID 624;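 active = fluorescence slope after compound addition differing from the mean of all screened samples at 99.7% confidence, in either direction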;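 also: slope of fluorescence ratio to pre-addition baseline per second over 15 to 24 s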). The following applies: thallium flux BTC fluorescence, at 10 µM, actives lie on both sides.
The nature of assay [9]: inhibitors of larval lipid processing in zebrafish, primary screen, whole organism, PED6 fluorescence, gall bladder and intestine (AID 686;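 active = a full or partial loss of lipid-probe fluorescence in the fish gall bladder, intestine or both, judged by eye; inactive = no fluorescence loss, or compound toxic to the fish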;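 also: larvae 5 to 7 days old with five fish per well; signal comes from phospholipase A2 cleavage of quenched PED6 carried via bile; overnight exposure to compound and PED6 before scoring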). The following applies: Zebrafish larvae PED6 lipid processing, fluorescence scoring; screened at 20 µM (by protocol).
The nature of assay [10]: loss of swimming-algae plug formation – whole organism, Chlamydomonas reinhardtii, WT vs cilia-less mutant, absorbance, 96-well, primary screen (AID 463189).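 Also: 0% = wild type cc124 cells in DMSO and 100% = ciliumless bld1 mutant cells.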 The following applies: Chlamydomonas reinhardtii gravitaxis, OD600 absorbance, 2 days; at 10 µM; stronger effect = higher value.
The nature of assay [11]: blockers of RIG-like receptor reporter activation – cell-based, Sendai virus stimulus, luciferase, 10K MLSCN set, TLR/RLR signaling modifier project, primary screen (AID 602276;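 active = inhibition at or above 50% at 10 µM; inactive = inhibition below 50%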;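 also: firefly luciferase from ISG56 promoter only with Renilla not read in this screen; 0% = Sendai virus plus DMSO and 100% = medium plus DMSO without virus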). The following applies: HEK293 RL24 IRF3 luciferase reporter, at 10 µM, stronger effect = higher value. (In general: Reporter assays use an easily measured gene product as a stand-in for the process of interest.)

Assay [12] is described as follows: TLR3 IRF3 reporter activation blockers – cell-based, poly I:C stimulus, luciferase, 10K MLSCN set, primary screen (AID 602277;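 active = inhibition of the reporter signal at or above 50%; inactive = inhibition below 50%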). The following applies: HEK293-TLR3 RL24 IRF3 luciferase reporter, at 10 µM, stronger effect = higher value.
Setting [13] is: measured here: cell density z-score.
[14] abbreviates: measured here: nuclear c-Myc green intensity z-score.
Where [15] appears, read: measured here: nuclear pErk red intensity z-score, stronger effect = higher value.

One may read the inhibition as the change of the read-out against control, counted positive when it falls.

Each structure is given as a SMILES string. Where “and” joins values, the source holds several entries; their conditions need not be identical. Equal values may be shown once. Calls of active or inactive are those of the source.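 The calls were made as follows, unless noted: active = inhibition at or above 50% relative to wild type and mutant plate controls; inactive = inhibition below 50%.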

Chain of Alpha-2C adrenergic receptor (Homo sapiens) (P18825 whole entry, looked up): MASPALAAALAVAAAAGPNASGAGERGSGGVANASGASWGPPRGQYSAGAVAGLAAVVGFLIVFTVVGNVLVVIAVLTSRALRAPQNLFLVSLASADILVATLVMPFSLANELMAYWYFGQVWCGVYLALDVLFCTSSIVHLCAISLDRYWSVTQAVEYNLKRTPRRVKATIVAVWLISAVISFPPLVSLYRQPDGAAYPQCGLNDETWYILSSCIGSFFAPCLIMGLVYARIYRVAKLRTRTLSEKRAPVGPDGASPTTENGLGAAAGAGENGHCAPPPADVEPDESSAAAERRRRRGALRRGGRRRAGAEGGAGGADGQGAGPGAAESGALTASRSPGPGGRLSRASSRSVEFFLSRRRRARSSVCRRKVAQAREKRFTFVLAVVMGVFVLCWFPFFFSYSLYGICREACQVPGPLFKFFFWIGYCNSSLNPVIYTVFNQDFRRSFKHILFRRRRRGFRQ
Chain of Dual specificity protein phosphatase 6 (Homo sapiens) (Q16828 whole entry, looked up): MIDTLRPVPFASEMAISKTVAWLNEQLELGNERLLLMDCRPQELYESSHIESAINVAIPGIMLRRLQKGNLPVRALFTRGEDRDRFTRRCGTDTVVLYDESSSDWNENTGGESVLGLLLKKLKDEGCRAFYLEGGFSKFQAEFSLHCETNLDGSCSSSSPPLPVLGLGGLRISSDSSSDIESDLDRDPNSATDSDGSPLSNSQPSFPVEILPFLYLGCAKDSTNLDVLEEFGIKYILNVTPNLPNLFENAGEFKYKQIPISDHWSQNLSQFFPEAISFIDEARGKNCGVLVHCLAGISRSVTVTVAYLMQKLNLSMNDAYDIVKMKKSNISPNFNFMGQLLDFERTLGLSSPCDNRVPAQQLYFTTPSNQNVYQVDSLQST
Chain of Voltage-gated potassium channel subunit beta-2 (Rattus norvegicus) (P62483 whole entry, looked up): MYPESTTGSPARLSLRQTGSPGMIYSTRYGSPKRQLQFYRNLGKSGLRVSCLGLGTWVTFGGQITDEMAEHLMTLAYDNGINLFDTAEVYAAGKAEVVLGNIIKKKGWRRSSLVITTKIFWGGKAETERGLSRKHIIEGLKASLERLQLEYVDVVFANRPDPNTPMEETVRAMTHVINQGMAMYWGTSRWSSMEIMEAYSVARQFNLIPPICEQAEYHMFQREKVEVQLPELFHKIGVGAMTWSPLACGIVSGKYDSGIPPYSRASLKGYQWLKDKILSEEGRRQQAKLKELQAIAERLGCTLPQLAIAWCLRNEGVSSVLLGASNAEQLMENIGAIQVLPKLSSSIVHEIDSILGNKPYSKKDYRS

On to `N[C@@H](Cc1ccc(O)c(I)c1)C(=O)O`, for which the cell count in assay [1] was 525. The inhibition is 0.1% (inactive) in [1]; -11.6% (inactive) in [3]; -4.44% (inactive) in assay [5]; 0.129% (inactive) and -19.2% (inactive) in [10]; 9.28% (inactive) in assay [11]; 24.3% (inactive) in assay [12]. For the same molecule, the inhibition of aggregation in assay [2] was 1.7% (inactive). Also, the nuclei count in assay [2] is 92.3%; in [3] it was 110%. The z-score is -0.528 in [4] (setting [13]), -0.732 in [4] (setting [14]) and -0.19 in [4] (setting [15]). Also, the fluorescence slope in assay [6] was -0.463 (inactive). In addition, in assay [7], the NADPH fluorescence slope was 3e-05 (inactive). Moreover, in assay [8], the slope was 0.00503 (inactive). In addition, the call in [9] was inactive.
For the molecule `Cc1cccc(OCC(=O)N2CCC(N3CCCCCC3)CC2)c1`, in assay [1], the cell count was found to be 395. Besides, the inhibition in [1] is -7.8% (inactive); in [3] it was -247% (inactive); in assay [5], 5.57% (inactive); in assay [10], 17.1% (inactive); in assay [11], -0.464% (inactive); in [12], 3.84% (inactive). The inhibition of aggregation in assay [2] is 17.2% (inactive). The nuclei count came out at 97.5% in assay [2] and 128% in assay [3]. The z-score in assay [4] (setting [13]) was 1.59; in [4] (setting [14]) it was 1.35; in assay [4] (setting [15]) it was -0.179. In [6], the fluorescence slope was -0.384 (inactive). The NADPH fluorescence slope in assay [7] is -4.7e-05 (inactive). Also, the slope in assay [8] was 0.00464 (inactive). For the same molecule, in [9], the call was inactive.
With `Cc1c(Cl)cccc1Nc1ccccc1C(=O)O`, the cell count in [1] was determined as 612. Further, the inhibition is -8.8% (inactive) in assay [1]; -156% (inactive) in assay [3]; 5.42% (inactive) in assay [5]; -6.31% (inactive) in assay [10]; 4.32% (inactive) in assay [11]; 19.5% (inactive) in assay [12]. In [2], the inhibition of aggregation was 17.9% (inactive). Moreover, the figures for the nuclei count in [2] and in [3] were 108% and 129%, respectively. The z-score is -0.93 in assay [4] (setting [13]), -0.312 in assay [4] (setting [14]) and 1.31 in assay [4] (setting [15]). Besides, the fluorescence slope in assay [6] was -0.466 (inactive). The NADPH fluorescence slope in assay [7] is -4.7e-06 (inactive). For the same molecule, the slope in [8] is 0.00655 (inactive). Also, the molecule was called inactive in assay [9].
Turning to `CCCCC[C@H](O)/C=C/C1=C(CCCCCCC(=O)O)C(=O)CC1`, the cell count in assay [1] was determined as 582. Moreover, the inhibition in assay [1] was -10.1% (inactive); in assay [3], -15.5% (inactive); in [5] it was -0.493% (inactive); in [10], -11.8% (inactive); in [11] it was 7.96% (inactive); in assay [12], 34.1% (inactive). Besides, in assay [2], the inhibition of aggregation was -18.7% (inactive). In addition, the nuclei count was determined as 109% in assay [2] and 111% in assay [3]. Besides, the z-score in [4] (setting [13]) is 0.0464; in assay [4] (setting [14]), -0.541; in [4] (setting [15]) it was -1.16. Besides, in assay [6], the fluorescence slope is -0.474 (inactive). Also, in assay [7], the NADPH fluorescence slope was -5.2e-05 (inactive). The slope in assay [8] was 0.00393 (inactive). In addition, the result in assay [9] was inactive.
Turning to `COc1cccc(-c2nnc3sc(-c4ccc(C)cc4)nn23)c1`, the cell count in assay [1] was found to be 634. Also, the inhibition in [1] is 3.3% (inactive); in assay [3], -24.2% (inactive); in [5], -4.27% (inactive); in assay [10] it was 5.03% (inactive); in assay [11], 2.84% (inactive); in assay [12], 34.9% (inactive). Moreover, the inhibition of aggregation in assay [2] is 11.6% (inactive). Moreover, the figures for the nuclei count in assay [2] and in [3] were 77.9% and 121%, respectively. Besides, the z-score in assay [4] (setting [13]) was -0.746; in assay [4] (setting [14]), -0.965; in assay [4] (setting [15]) it was 1.01. In [6], the fluorescence slope was -0.414 (inactive). Moreover, the NADPH fluorescence slope in assay [7] was -0.000137 (inactive). The slope in assay [8] is 0.00537 (inactive). In addition, the call in [9] was inactive.
As to `CN(CCO)CC(O)Cn1cnc2c1c(=O)n(C)c(=O)n2C` (stereo not given) (tested in a mixture with another compound), in assay [1], the cell count worked out at 638. For the same molecule, the inhibition in [1] was -0.3% (inactive); in [3], 6.8% (inactive); in assay [5], 10.2% (inactive); in assay [10] it was -10.3% (inactive); in [11] it was 3.79% (inactive); in assay [12], 33.4% (inactive). Further, the inhibition of aggregation in assay [2] was 1.1% (inactive). Moreover, the nuclei count in assay [2] was found to be 103%; in [3] it was 125%. Moreover, the z-score in assay [4] (setting [13]) was 0.569; in assay [4] (setting [14]), 0.0927; in assay [4] (setting [15]) it was 0.334. The fluorescence slope in assay [6] was -0.511 (inactive). The NADPH fluorescence slope in [7] was -6e-05 (inactive). Also, the slope in [8] was 0.00421 (inactive). Besides, the result in assay [9] was inactive.
`COc1cc([C@@H]2c3cc4c(cc3[C@H](O)[C@H]3COC(=O)[C@H]23)OCO4)cc(OC)c1OC`: the cell count in assay [1] was 436. Besides, the inhibition in [1] is 21.5% (active); in [3] it was -226% (inactive); in assay [5], -6.41% (inactive); in assay [10], 0.865% (inactive); in [11] it was 33.7% (inactive); in assay [12], 81.6% (active). In [2], the inhibition of aggregation is -118% (inactive). For the same molecule, the nuclei count stood at 1.5% in assay [2] and 86.2% in [3]. Further, the z-score was 0.542 in assay [4] (setting [13]), -0.666 in assay [4] (setting [14]) and -0.822 in assay [4] (setting [15]). Also, the fluorescence slope in [6] was -0.472 (inactive). Also, the NADPH fluorescence slope in assay [7] is -0.000104 (inactive). Besides, the slope in assay [8] is 0.00519 (inactive). Moreover, the outcome in assay [9] was inactive.
`CCCOc1cccc(C2/C(=C(/O)c3ccccc3)C(=O)C(=O)N2CCN(C)C)c1` (stereo not given): the cell count in [1] worked out at 511. Besides, the inhibition was -3.9% (inactive) in [1]; -90.6% (inactive) in assay [3]; -0.159% (inactive) in [5]; 30.4% (inactive) in [10]; 15.1% (inactive) in [11]; 19.2% (inactive) in assay [12]. Besides, the inhibition of aggregation in [2] is -5.1% (inactive). The figures for the nuclei count in [2] and in assay [3] were 109% and 134%, respectively. The figures for the z-score in assay [4] (setting [13]), in [4] (setting [14]) and in [4] (setting [15]) were -0.467, 0.337 and 1.7, respectively. Besides, the fluorescence slope in [6] was -0.431 (inactive). For the same molecule, the NADPH fluorescence slope in [7] was -5.6e-05 (inactive). The slope in assay [8] is 0.00489 (inactive). The result in assay [9] was inactive.
On to `CCOC(=O)C1=C[C@]2(CC)CCCN3CCc4c(n1c1ccccc41)[C@@H]32`, for which, in assay [1], the cell count came out at 689. Moreover, the inhibition is -1.6% (inactive) in assay [1]; -59.3% (inactive) in assay [3]; 3.45% (inactive) in assay [5]; 5.61% (inactive) and -6.65% (inactive) in [10]; 5.01% (inactive) in assay [11]; 18.6% (inactive) in assay [12]. Moreover, the inhibition of aggregation in assay [2] is 15.2% (inactive). Besides, the results for the nuclei count in assay [2] and in assay [3] were 106% and 130%, respectively. Moreover, the z-score is -0.259 in [4] (setting [13]), 0.193 in [4] (setting [14]) and -0.265 in assay [4] (setting [15]). Besides, the fluorescence slope in assay [6] is -0.443 (inactive). Further, in assay [7], the NADPH fluorescence slope was -4.6e-05 (inactive). Also, in assay [8], the slope was 0.013 (active). Further, the call in assay [9] was inactive.
Take `CC(=O)OCC(=O)[C@@]1(O)CC[C@H]2[C@@H]3CCC4=CC(=O)CC[C@]4(C)[C@H]3[C@@H](O)C[C@@]21C`: in assay [1], the cell count amounted to 652. Besides, the inhibition in assay [1] is 2.9% (inactive); in assay [3], -99.5% (inactive); in assay [5], 10.2% (inactive); in [10], 17.2% (inactive); in [11], 2.51% (inactive); in assay [12], 28.7% (inactive). Moreover, the inhibition of aggregation in assay [2] was -9.2% (inactive). For the same molecule, the nuclei count in assay [2] was found to be 82.8%; in assay [3] it was 121%. Besides, the z-score is -2.38 in [4] (setting [13]), 1.32 in assay [4] (setting [14]) and 1.76 in [4] (setting [15]). Also, the fluorescence slope in assay [6] was -0.454 (inactive). The NADPH fluorescence slope in assay [7] is -5.2e-05 (inactive). For the same molecule, the slope in assay [8] was 0.00445 (inactive). Moreover, the result in [9] was inactive.

Values taken from PubChem BioAssay.
